Source: the supplement of paper PMC10338343
± gives the standard deviation.

Assays:
[1] = test system: MILI (PIWIL2) piRISC loaded with L1MC piRNA (26 nt); test: pre-steady-state target cleavage rate (min^-1); guide: L1MC piRNA 5'p-UAACUAAAUACUAUGCAAGCUGUAGG; higher = faster piRNA-guided slicing of the target;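 note: 1 nM active piRISC with 0.1 nM target library at 33 °C single turnover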
In short: (§1)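 The pre-steady-state cleavage rate was derived from a burst-and-steady-state fit of Cleave-'n-Seq data. For these assays, 1 nM active affinity-purified piRISC loaded with a single synthetic guide was mixed with […] a transcribed, DNA-blocked target RNA library in HEPES–potassium acetate buffer at 33 °C, with or without 500 nM GTSF1 partner protein, for 0–8 or 0–960 min. Sequencing counts of uncleaved targets were normalised to depth and to weakly complementary targets, and k3 was capped at 0.0001 min^-1 after three trials were pooled.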

[2] = test system: EfPiwi piRISC loaded with L1MC piRNA (26 nt); test: pre-steady-state target cleavage rate (min^-1); auxiliary factor: 500 nM Ephydatia muelleri Gtsf1; guide: L1MC piRNA 5'p-UAACUAAAUACUAUGCAAGCUGUAGG; MIWI and MILI are mouse PIWI proteins and EfPiwi is from a freshwater sponge; tags in brackets are library labels; higher = faster piRNA-guided slicing of the target
In short: as §1

[3] = auxiliary factor: 500 nM mouse GTSF1
[4] = auxiliary factor: none (no GTSF1)

Row | Sequence | pre-steady-state target cleavage rate [1, 3] | pre-steady-state target cleavage rate [1, 4] | pre-steady-state target cleavage rate [2]
1 | UCCUGGAUGUCGAUGCAUAUUAUUUAGUUA | 0.016 ± 0.0043 | 0.00389 ± 0.0019 | 0.0047 ± 0.0036
2 | UCCUCCUACAGCUUGCAUAGUAUUUAUUUA | 0.142 ± 0.019 | 0.00314 ± 0.0027 | 0.143 ± 0.053
3 | UCCUGGAACAGCUUGUAUAGUAUUUAGUUA | 0.323 ± 0.017 | 0.00685 ± 0.0022 | 0.0686 ± 0.013
4 | UCCUCCUACAGCUUGCAUAGUAUUUAGGUUA | 0.251 ± 0.045 | 0.00312 ± 0.0031 | 0.00552 ± 0.0017
5 | UCCUGGAUGAGCUUGCAUAGUAUUUUAGUUA | 0.163 ± 0.019 | 0.00807 ± 0.0028 | 0.00631 ± 0.0035
6 | UCCUGGAUGACCUUGCAAAGUAUUUAGUUA | 0.0397 ± 0.011 | 0.00372 ± 0.0031 | 0.00391 ± 0.0037
7 | UCCUGGAUGACGUUGCAUAGUAUUUAGUUA | 0.176 ± 0.02 | 0.00683 ± 0.0027 | 0.00512 ± 0.0026
8 | UCCUGGAUGUGCUUGCAUAGUAAUUAGUUA | 0.095 ± 0.013 | 0.00684 ± 0.0024 | 0.00847 ± 0.0037
9 | UCCUCCUACAGCUAUGCAUAGUAUUUAGUUA | 0.267 ± 0.02 | 0.00637 ± 0.0022 | 0.0164 ± 0.0055
10 | UCCUGGUACAGCUUGCAUAGUAUUUAGUUUA | 0.375 ± 0.028 | 0.0152 ± 0.005 | 0.0765 ± 0.024
11 | UCCUGGAUCAGGUAGCAUAGUAUUUAGUUA | 0.118 ± 0.013 | 0.00574 ± 0.0022 | 0.00369 ± 0.0035
12 | UCCUGGUACAGCUUGCAUAGUUUUUAGUAA | 0.0656 ± 0.014 | 0.00501 ± 0.0027 | 0.00728 ± 0.0027
13 | UCCUGGAACAGCUUGCAUAGUAUUUACGUUA | 0.204 ± 0.027 | 0.00654 ± 0.0028 | 0.00579 ± 0.0024
14 | UCCUGUUACAGCUUGCAUAGUAUUUAGUUA | 0.328 ± 0.018 | 0.0102 ± 0.0034 | 0.231 ± 0.07
15 | UCCUGGAUGUCUUUGCAUAGUAUUUAGUUA | 0.119 ± 0.015 | 0.0125 ± 0.0027 | 0.00871 ± 0.0039
16 | UCCUCCAACAGCUUGCAAAGUAUUUAGUUA | 0.155 ± 0.01 | 0.00656 ± 0.0019 | 0.0132 ± 0.0038
17 | UCCUGCAACACCUUGCAUAGUAUUUAGUUA | 0.192 ± 0.026 | 0.00568 ± 0.0027 | 0.0123 ± 0.0034
18 | UCCUCCUACAGCAUGCAUUGUAUUUAGUUA | 0.217 ± 0.015 | 0.0102 ± 0.0027 | 0.0134 ± 0.0043
19 | UCCUCCUACAGCGUGCAUAGUAUUUAGUUA | 0.309 ± 0.021 | 0.00999 ± 0.003 | 0.1 ± 0.026
20 | UCCUGGAUGUCCUUGCAUAGUAUUUAGUAA | 0.117 ± 0.019 | 0.00376 ± 0.0019 | 0.00321 ± 0.0025
21 | UCCUUCUACAGCUUGCAUAGUAUUUAGUUA | 0.3 ± 0.015 | 0.0105 ± 0.0029 | 0.119 ± 0.035
22 | UCCUGCUACACCUUGCAUAGUUUUUAGUUA | 0.0358 ± 0.01 | 0.00475 ± 0.0022 | 0.00395 ± 0.002
23 | UCCUGGAACAGGUUGCAUAGUAUUUAGUAA | 0.232 ± 0.02 | 0.00824 ± 0.0023 | 0.00828 ± 0.0031
24 | UCCUGGAACUGCAUGCAUAGUAUUUAGUUA | 0.224 ± 0.013 | 0.00585 ± 0.0025 | 0.0126 ± 0.0039
25 | UCCUGGAUCUAGCUUGCAUAGUAUUUAGUUA | 0.193 ± 0.021 | 0.00722 ± 0.0025 | 0.0755 ± 0.019
26 | UCCUCCUACAGGUUGCAUAGUAUAUAGUUA | 0.219 ± 0.022 | 0.00587 ± 0.0019 | 0.0129 ± 0.0046
